Pf growth 96h – inhibits malaria parasite growth, 96 h. Potency, µM (doses to about 28.7 µM), hits mostly inhibitors. P. falciparum luciferase reporter growth, 96 h. 320,000 tested, 6.9% active. AID 504834
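Compounds incubated with erythrocytes infected by luciferase-expressing P. falciparum (2% hematocrit, 0.05% parasitemia final) for 96 hours, 37 C in 5% CO2. Growth inhibition scored as decreased luciferase luminescence.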
HCV inh – inhibitors of hepatitis C virus infection. Huh7.5.1 HCVcc-Cre infection, luciferase reporter, 44 h. Potency, µM (highest dose often 41.8 µM), hits mostly inhibitors. AID 651820. 340,000 tested, 3.4% active
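Whole-lifecycle infectious HCVcc-Cre system; cells 1,000/well, compound then virus (~0.5 moi) added 4 h after plating, 44 h culture. Luciferase read 15 sec following 15 min substrate incubation, room temp.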
CHX counter – counter-screen hit for Shiga toxin inhibitors, cycloheximide | cell reporter, cycloheximide protein synthesis inhibition counterscreen | max response, % | 300,000 tested, 12% active | AID 2314; in the data active = max response mostly above about 13%, no sharp cut-off; inactive = mostly below about 14%; also: read at 38.3 µM for the half of the compounds with a filed dose
HCMV antiviral – human cytomegalovirus inhibition; AID 1259415; activity change, negative = inhibition, % at 57.5 µM; HFF cells, HCMV-luciferase reporter, 72 h; active compounds read low; 410,000 tested, 4.5% active; in the data active = activity change below about -60%; inconclusive = no clear call, values can overlap the other calls; inactive = above about -39%
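Cell-based, HFFs, 1000 cells/well, 16 h 37C; cpds in DMSO + HCMV-luc, MOI 1 PFU/cell; 72 h 37C; OneGlo luminescence after 5 min RT; norm. to buffer vs Salinomycin 10uM.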
Shiga toxin inh – blocks Shiga toxin action in Vero cells; Vero cells, Shiga toxin protein synthesis inhibition reporter; inhibition, % at 38.7 µM; 290,000 tested, 9.2% active; AID 2315; in the data active = inhibition mostly above about 28%, no sharp cut-off; inactive = mostly below about 43%
Pf growth 48h – P. falciparum growth inhibition at 48 hours (one generation); Potency, µM (highest dose often 28.7 µM), most hits filed as inhibitors; AID 504832; P. falciparum luciferase growth in erythrocytes, 48 h; 310,000 tested, 5.9% active
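Luminescence readout; reporter = integrated firefly luciferase in P. falciparum. RBC culture at 2% hematocrit, 0.1% parasitemia final, 37 C/5% CO2; decreased signal taken as growth inhibition.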
Hits are given with their value; i = inactive; ? = inconclusive; nt = no result given; [ ] = remark or other dose. A selection: hits, their analogues and other compounds. The true share with any hit is near 21%. Unless noted, calls follow the shape of the dose curve; as a rule, active = well fitted inhibition curve with a large enough effect; inconclusive = small, poorly fitted or top-dose-only effect, or another doubt; inactive = no such curve, though single readings can be large or run the other way.

SMILES | Pf growth 96h | HCV inh | CHX counter | HCMV antiviral | Shiga toxin inh | Pf growth 48h
COc1ccc(NC(=O)c2c(C)oc3ccc(O)c(CN4CCCCCC4)c23)cc1 | nt | nt | nt | -67.3 | nt | nt
Cc1cccc(OCC(=O)Nc2ccc(C(=O)OCc3cc(=O)n4nc(C5CC5)sc4n3)cc2)c1 | nt | nt | nt | i | nt | nt
C/C(=N\NC(=O)c1nc2ccccn2c1C)c1ccc2c(c1)OCO2 | i | i | 19 | i | i | i
COc1ccc(C2=CC(=O)CC(C)(C)C2)cc1OC | ? | ? | nt | i | nt | ?
CC/C(Cc1ccccc1)=N/NC(=O)c1cccc(Br)c1 | i | i | i | i | 46.5 | i
COc1ccc(N2CC(C(=O)N3CCc4ccccc43)CC2=O)cc1 (stereo unspecified) | nt | i | nt | i | nt | nt
Cc1cc(C)cc(NC(=O)Nc2cccnc2)c1 | i | ? | i | i | i | ?
Cc1nn(-c2cccc(C(F)(F)F)c2)c(=O)c2noc(C)c12 | i | i | i | i | i | i
N#Cc1c(NC(=O)c2nc3ncccn3n2)sc2c1CCCCC2 | i | i | 30.3 | i | 58.4 | i
COCCCNC(=O)CCN1N=C(c2ccccc2)CCC1=O | i | i | i | i | i | i
CC(=O)c1cccc(NC(=O)Cn2ccn3nc(-c4ccccc4)cc3c2=O)c1 | nt | nt | nt | i | nt | nt
O=C(Nc1ccccc1F)c1oc2ccccc2c1NC(=O)C12CC3CC(CC(C3)C1)C2 | nt | nt | nt | i | nt | nt
Cc1nc2nc(SCC(=O)NCc3ccccc3Cl)nn2c(C)c1Cc1ccccc1 | nt | nt | nt | i | nt | nt
Cc1ccc(N2CCN(C(=O)C3CCN(c4ncnc5c4nc4n5CCCCC4)CC3)CC2)c(C)c1 | nt | nt | nt | -62 | nt | nt
CCc1ccc(S(=O)(=O)c2nnn3c2nc(NCc2cccc(OC)c2)c2cc(Cl)ccc23)cc1 | nt | nt | nt | i | nt | nt
Cc1cnn(C(=O)c2cc(-c3ccccc3)nc3ccccc23)c1 | i | i | i | i | i | i
CCN(CC)S(=O)(=O)c1ccc2c(c1)c(=O)c(C(=O)NCc1ccccc1Cl)cn2C | nt | nt | nt | -64.5 | nt | nt
Cc1cccc(N(CC(=O)Nc2ccccc2F)S(C)(=O)=O)c1 | 5.2µM | i | i | i | i | nt
COc1ccc(N2CCN(c3ccc(NC(=O)C4CCCCC4)cc3C#N)CC2)cc1 | ? | i | i | i | i | ?
CC(NC(=O)c1ccc(C(F)(F)F)cc1)C(c1ccccc1)N1CCOCC1 (stereo unspecified) | ? | i | i | i | i | ?
NC(=O)OCC(COC(N)=O)c1ccccc1 | i | i[8.37 µM] | i | ? | i | i
O=S(=O)(Nc1ccc(N=Nc2ccc(O)c3ccccc23)cc1)c1ccccc1 | 5.2µM | ? | i | i | i | 2.3µM
Cc1ccsc1/C=N/N=C/c1sccc1C | 8.3µM | i | 48 | i | nt | i
COc1ccc(-n2c(=S)[nH]c3ccccc32)cc1 | ? | i | i | i | i | nt
CN(C)c1ccc(N2C(=NC(=O)CC3CCCCC3)SC3CS(=O)(=O)CC32)cc1 (stereo unspecified) | ? | i | i | i | i | i
SMILES | Pf growth 96h | HCV inh | CHX counter | HCMV antiviral | Shiga toxin inh | Pf growth 48h
O=C(NC1CCN(C(=O)c2cccc([N+](=O)[O-])c2)CC1)c1ccccc1 | i | i | i | i | i | i
Brc1ccc(-c2cn3ccccc3n2)s1 | i | 8.9µM | 32 | i | 70 | nt
COc1ccc(NS(=O)(=O)c2ccc(C(=O)N3CCC(C)CC3)cc2)cc1 | nt | ? | nt | -66.2 | nt | nt
O=C1CCSc2ccc(S(=O)(=O)Nc3ccc(Cl)c(C(F)(F)F)c3)cc2N1 | nt | nt | nt | i | nt | nt
CC(C)n1c(=S)[nH]c2cc(Cl)ccc21 | ? | i | i | -72 | i | ?
Cc1ccc(NC2=C(Cl)C(=O)c3ccccc3C2=O)cc1 | i | 7.1µM | 25 | i | 70 | i
CC(=O)c1ccc([N+](=O)[O-])c(CS(=O)(=O)c2ccccc2)c1 | i | i | i | i | i | i
Cc1ccc(S(=O)(=O)Nc2ccc(NC(=O)c3c(F)c(F)c(F)c(F)c3F)cc2)cc1 | i | 13µM | i | i | i | ?
Cc1nn(C)cc1C(=O)NNC(=S)Nc1ccccc1 | i | i | 17 | i | i | i
CCc1ccc(NC(=O)c2ccc(F)c(S(=O)(=O)N(C)C3CCCCC3)c2)cc1 | nt | nt | nt | -98.3 | nt | nt
CCC(C)Sc1cccc(-c2nc3ccccn3c2NCc2ccccc2)c1 (stereo unspecified) | nt | ? | nt | i | nt | nt
O=C(Cc1ccccc1)c1nnc(-c2ccccc2)o1 | ? | i | 14.0 | i | i | i
COc1cc2c(cc1NC(=O)CSc1ccccn1)oc1ccccc12 | ? | ? | i | i | i | i
CCOC(=O)c1nn(-c2ccc(C)c(C)c2)c(=O)c2c(N)scc12 | 13.1µM | 6.31µM | i | i | i | i
CCOC(=O)C1=C(C)N=C2SC(C)C(=O)N2C1/C=C/c1ccccc1OC (stereo unspecified) | nt | ? | i | i | i | 12µM
O=C(Nc1nc2ccccc2[nH]1)c1cccs1 | 0.47µM | i | 37 | i | 75 | i
O=C(c1ccc(-c2ccccc2)cc1)N1CCC2CC1c1cc(-c3ccc4c(c3)OCO4)ccc12 (stereo unspecified) | nt | nt | nt | i | nt | nt
CCC1C(=NO)C(CC)C(c2ccccc2)NC1c1ccccc1 (stereo unspecified) | i | ? | i | -101 | i | 12µM
CC1CCN(S(=O)(=O)c2ccc3c(c2)oc(=O)n3C)CC1 | 0.47µM | i | i | i | i | i
COc1ccc(NC(=O)c2ccc(-n3cncn3)c([N+](=O)[O-])c2)cc1 | ? | i | i | i | i | ?
C/C=C(/C)C(=O)O[C@@H]1c2cc(OC)c(OC)c(OC)c2-c2c(cc3c(c2OC)OCO3)C[C@H](C)[C@]1(C)O | ? | i | i | i | i | ?
CCC12CN3CC(CC)(CN(C1)C3c1ccc(OC(C)C)cc1)C2=O (stereo unspecified) | 4.7µM | i | i | i | i | ?
CCOC(=O)COc1ccc(C)cc1C(=O)c1ccn2nc(-c3ccc(C)cc3)cc2n1 | nt | nt | nt | i | nt | nt
O=C(COc1cccc(Br)c1)Nc1ccc(N2CCOCC2)cc1N1CCOCC1 | i | ? | nt | i | nt | ?
COc1ccc(-c2cc(NC=O)c3ncc(-c4ccc(OC)c(OC)c4)n3c2)cc1 | nt | nt | nt | i | nt | nt
SMILES | Pf growth 96h | HCV inh | CHX counter | HCMV antiviral | Shiga toxin inh | Pf growth 48h
CCOC(=O)c1c(NC(N)=O)sc(C)c1C | nt | 0.89µM | i | i | i | i
C/C=C/c1ccc(OCCCNC(C)CC)c(OC)c1 (stereo unspecified) | i | i | i | i | i | nt
CN(C(=O)CSc1nc2ccc([N+](=O)[O-])cc2s1)C1CCS(=O)(=O)C1 (stereo unspecified) | 9.3µM | i | i | ? | i | ?
O=C1C(c2ccc(C(F)(F)F)cc2)=C(Nc2ccc(Cl)cc2)c2ccccc21 | nt | nt | nt | i | nt | nt
O=C(COc1ccccc1[N+](=O)[O-])NCc1cccnc1 | i | i | i | i | i | i
COc1ccc(C(=O)c2coc3ccc(O)c(CN4CCCCC4)c23)cc1 | i | i | i | i | i | 7.38µM
CC(/C=C/c1ccccc1)=N\NC(=O)c1ccc2c(c1)OCCO2 | ? | ? | 50 | i | 48 | i
COCCN(C(=O)COC(=O)c1cccs1)c1c(N)n(Cc2ccccc2)c(=O)[nH]c1=O | i | i | i | i | i | i
CCCOP(=O)(OCCC)C(Nc1cccc(C(F)(F)F)c1)c1ccc(C)cc1 (stereo unspecified) | 11.7µM | ? | i | i | i | ?
